The structures appear in SMILES notation. Structures can show the parent of a compound that is named as a salt. ± gives the standard deviation.

26 compounds from the supplement of paper PMC4709259 can be followed below.

For test [1], the system named is Jurkat. The experiment in a line: mean cell size (FSC-A) relative to DMSO control (fraction of control); higher = larger cells. As to conditions: 48 h. The procedure, abridged:
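Jurkat cells seeded at 600 cells/µl were incubated 1 h, then exposed for 48h to the Enzo Screen-Well FDA Approved Drug Library v2.0 at 25µM in 0.9% (v/v) final DMSO. Drugs that cut counts below 20% of controls were diluted 10-fold and retested, down to 25nM. Cell count and mean cell size (forward scatter area) were read on an Accuri C6 flow cytometer, relative to solvent-only controls. Plates held 6-12 controls; values are means of 3 biological replicates.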

Test [2] concerns Jurkat. The experiment in a line: cell count relative to DMSO control (fraction of control); higher = more cells (less growth inhibition). The conditions noted are these: 48 h.

The compound `S=c1[nH]cnc2nc[nH]c12` [Mercaptopurine Hydrate] (concentration: 25 µM) displayed a mean cell size in test [1] of 1.08 ± 0.047. This compound showed a cell count in test [2] of 0.792 ± 0.1.
The matching figures for `CO/N=C(\C(=O)N[C@@H]1C(=O)N2C(C(=O)[O-])=C(C[N+]3(C)CCCC3)CS[C@H]12)c1csc(N)n1` [Cefepime·HCl Hydrate] (concentration: 25 µM): 1.02 ± 0.046 and 0.826 ± 0.045.
For `Nc1nc2c(ncn2COC(CO)CO)c(=O)[nH]1` [Ganciclovir] (concentration: 25 µM), the mean cell size in test [1] was found to be 1.022 ± 0.0079. The compound further registered a cell count in test [2] of 0.51 ± 0.1.
The corresponding values for `S=P(N1CC1)(N1CC1)N1CC1` [Thiotepa] (concentration: 2.5 µM) are 1.248 ± 0.012 and 0.583 ± 0.059.
The corresponding values for `Nc1nnc(-c2cccc(Cl)c2Cl)c(N)n1` [Lamotrigine] (concentration: 25 µM) are 1.01 ± 0.028 and 0.734 ± 0.16.
With `CC(C)Cc1ccc(C(C)C(=O)O)cc1` (configuration not stated) [Ibuprofen] (concentration: 25 µM), the mean cell size in test [1] was determined as 0.955 ± 0.011. Further, the cell count in test [2] amounted to 0.765 ± 0.077.
The corresponding values for `CC1(C)O[C@@H]2C[C@H]3[C@@H]4CCC5=CC(=O)CC[C@]5(C)[C@@]4(F)[C@@H](O)C[C@]3(C)[C@]2(C(=O)CCl)O1` [Halcinonide] (concentration: 25 µM) are 0.914 ± 0.03 and 0.883 ± 0.12.
Compound `CC1(C)O[C@@H]2C[C@H]3[C@@H]4C[C@H](F)C5=CC(=O)C=C[C@]5(C)[C@H]4[C@@H](O)C[C@]3(C)[C@]2(C(=O)CO)O1` [Flunisolide] (concentration: 2.5 µM) yielded a mean cell size in test [1] of 0.996 ± 0.021. The cell count in test [2] came to 0.893 ± 0.11.
The corresponding values for `O=c1[nH]cc(F)c(=O)[nH]1` [Fluorouracil (5-Fluorouracil)] (concentration: 25 µM) are 1.12 ± 0.037 and 0.379 ± 0.023.
The matching figures for `NC[C@H]1CC[C@H](C(=O)O)CC1` [Tranexamic Acid] (concentration: 25 µM): 0.961 ± 0.051 and 0.542 ± 0.14.
Take `Cc1ccccc1C(OCCN(C)C)c1ccccc1` (configuration not stated) [Orphenadrine Citrate] (concentration: 25 µM): in test [1], the mean cell size stood at 0.975 ± 0.056. Moreover, in test [2], the cell count worked out at 0.742 ± 0.13.
For the compound `COc1nc(N)nc2c1ncn2[C@@H]1O[C@H](CO)[C@@H](O)[C@@H]1O` [Nelarabine] (concentration: 25 µM), the mean cell size in test [1] was 1.4 ± 0.014. This compound yielded a cell count in test [2] of 0.201 ± 0.029.
The matching figures for `NCCCCCC(=O)O` [Aminocaproic Acid] (concentration: 25 µM): 0.976 ± 0.05 and 0.853 ± 0.1.
The corresponding values for `CCc1cccc2c3c([nH]c12)C(CC)(CC(=O)O)OCC3` (configuration not stated) [Etodolac] (concentration: 25 µM) are 1.08 ± 0.042 and 0.947 ± 0.018.
In test [1], `CNC(=O)c1cnn(-c2nc(N)c3ncn([C@@H]4O[C@H](CO)[C@@H](O)[C@H]4O)c3n2)c1` [Regadenoson] (concentration: 25 µM) yielded a mean cell size of 0.991 ± 0.035. The compound also had a cell count in test [2] of 0.883 ± 0.11.
The corresponding values for `CCOC(=O)[C@H](CCc1ccccc1)N[C@H]1CCc2ccccc2N(CC(=O)O)C1=O` [Benazepril·HCl] (concentration: 25 µM) are 0.965 ± 0.012 and 0.885 ± 0.035.
The corresponding values for `C=C[C@H]1CN2CC[C@H]1C[C@@H]2[C@@H](O)c1ccnc2ccc(OC)cc12` [Quinidine·HCl·H2O] (concentration: 25 µM) are 0.9234 ± 0.0047 and 0.665 ± 0.11.
On to `Nc1nc(=O)c2c([nH]1)NCC(CNc1ccc(C(=O)N[C@@H](CCC(=O)O)C(=O)O)cc1)N2C=O` (some centres not stated) [Leucovorin Calcium Pentahydrate] (concentration: 25 µM), for which the mean cell size in test [1] amounted to 0.933 ± 0.041. The compound further had a cell count in test [2] of 1.05 ± 0.035.
The compound `O=C1CN(/N=C/c2ccc([N+](=O)[O-])o2)C(=O)N1` [Nitrofurantoin] (concentration: 2.5 µM) came in with a mean cell size in test [1] of 0.955 ± 0.019. In addition, in test [2], the cell count worked out at 0.66 ± 0.029.
The compound `CCCCCCCCCC(=O)N[C@@H](Cc1c[nH]c2ccccc12)C(=O)N[C@H](CC(N)=O)C(=O)N[C@@H](CC(=O)O)C(=O)N[C@@H]1C(=O)NCC(=O)N[C@@H](CCCN)C(=O)N[C@@H](CC(=O)O)C(=O)N[C@H](C)C(=O)N[C@@H](CC(=O)O)C(=O)NCC(=O)N[C@H](CO)C(=O)N[C@@H]([C@H](C)CC(=O)O)C(=O)N[C@@H](CC(=O)c2ccccc2N)C(=O)O[C@@H]1C` [Daptomycin] (concentration: 25 µM) registered a mean cell size in test [1] of 0.975 ± 0.025. The same compound displayed a cell count in test [2] of 0.917 ± 0.039.
The compound `CCC(=O)O[C@]1(C(=O)SCF)[C@H](C)C[C@H]2[C@@H]3C[C@H](F)C4=CC(=O)C=C[C@]4(C)[C@@]3(F)[C@@H](O)C[C@@]21C` [Fluticasone Propionate] (concentration: 25 µM) displayed a mean cell size in test [1] of 0.967 ± 0.015. In test [2], this compound came in with a cell count of 1.06 ± 0.053.
Take `Nc1ccn([C@@H]2CS[C@H](CO)O2)c(=O)n1` [Lamivudine] (concentration: 25 µM): the mean cell size in test [1] stood at 0.995 ± 0.046. Besides, in test [2], the cell count stood at 0.624 ± 0.13.
For the compound `COc1ccc2cc([C@H](C)C(=O)O)ccc2c1` [Naproxen] (concentration: 25 µM), the mean cell size in test [1] was 0.941 ± 0.041. Besides, in test [2], the cell count came to 0.661 ± 0.1.
The matching figures for `CC(C)NCC(O)COc1cccc2[nH]ccc12` (configuration not stated) [Pindolol] (concentration: 25 µM): 0.976 ± 0.065 and 0.644 ± 0.16.
The corresponding values for `CCN(CC)CC#CCOC(=O)C(O)(c1ccccc1)C1CCCCC1` (configuration not stated) [Oxybutynin Chloride] (concentration: 25 µM) are 0.904 ± 0.022 and 0.895 ± 0.049.
The corresponding values for `CCCCc1nc(Cl)c(CO)n1Cc1ccc(-c2ccccc2-c2nnn[nH]2)cc1` [Losartan Potassium] (concentration: 25 µM) are 0.922 ± 0.041 and 0.418 ± 0.1.
